Laboratory results from article PMC7862700, “An all-to-all approach to the identification of sequence-specific readers for epigenetic DNA modifications on cytosine”.

Key:
Assay in all cases: DAPPL (digital affinity profiling via proximity ligation, sequencing); 10 mM Tris-HCl pH 7.5, 50 mM NaCl, 1 mM DTT, 4% glycerol, room temperature, 30 min; GST-TFs on glutathione beads, 16-mer random dsDNA library, 0.1% formaldehyde crosslink after washing; high values mean tight binding
Conditions in all cases: protein: recombinant; tags: N-terminal GST; dsDNA, one strand shown
ELK1 = molecular target: T1, ELK1 (Homo sapiens, UniProt P19419 1-428)
T1 sequence: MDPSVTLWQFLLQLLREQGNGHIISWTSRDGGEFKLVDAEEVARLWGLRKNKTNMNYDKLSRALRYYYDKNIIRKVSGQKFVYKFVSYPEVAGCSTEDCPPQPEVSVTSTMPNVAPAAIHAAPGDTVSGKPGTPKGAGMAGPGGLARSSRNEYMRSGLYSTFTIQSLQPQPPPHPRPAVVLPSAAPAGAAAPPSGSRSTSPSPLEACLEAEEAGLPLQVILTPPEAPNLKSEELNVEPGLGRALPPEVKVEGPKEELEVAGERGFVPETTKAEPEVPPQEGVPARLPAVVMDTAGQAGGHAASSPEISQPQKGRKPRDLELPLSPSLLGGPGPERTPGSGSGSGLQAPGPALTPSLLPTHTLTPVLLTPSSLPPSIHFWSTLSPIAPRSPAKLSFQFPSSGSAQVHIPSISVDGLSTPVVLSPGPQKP
In short: (§1)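 Beads coated with glutathione captured GST-fused human transcription factors that had been expressed in yeast, and the factors were then given DNA barcodes and pooled with a tag-only sample. The pools were incubated with 200 nmole of a random double-stranded 16-mer DNA library in Tris/NaCl/DTT/glycerol buffer for 30 min at room temperature, washed, crosslinked with 0.1% formaldehyde and proximity-ligated with BsaI/T4 ligase at 37 °C for 1 h. PCR amplification and Illumina NextSeq500 sequencing came last. Binding signal is each hexamer's read frequency for a factor divided by its frequency for the tag-only sample.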

GABPA = molecular target: T2, GABPA (Homo sapiens, UniProt Q06546 1-454)
T2 sequence: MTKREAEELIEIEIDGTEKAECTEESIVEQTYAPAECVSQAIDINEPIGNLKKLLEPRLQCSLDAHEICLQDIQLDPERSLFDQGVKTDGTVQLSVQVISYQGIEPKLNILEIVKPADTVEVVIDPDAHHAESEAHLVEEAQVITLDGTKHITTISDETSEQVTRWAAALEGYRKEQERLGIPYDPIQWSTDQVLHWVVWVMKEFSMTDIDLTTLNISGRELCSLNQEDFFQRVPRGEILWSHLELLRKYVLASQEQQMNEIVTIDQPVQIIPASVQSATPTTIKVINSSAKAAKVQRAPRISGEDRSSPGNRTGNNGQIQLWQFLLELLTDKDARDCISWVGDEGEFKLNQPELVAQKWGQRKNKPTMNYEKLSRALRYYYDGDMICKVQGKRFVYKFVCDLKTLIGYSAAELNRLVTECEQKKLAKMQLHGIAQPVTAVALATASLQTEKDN
In short: as §1

EHF = molecular target: T3, EHF (Homo sapiens, UniProt Q9NZC4 1-300)
T3 sequence: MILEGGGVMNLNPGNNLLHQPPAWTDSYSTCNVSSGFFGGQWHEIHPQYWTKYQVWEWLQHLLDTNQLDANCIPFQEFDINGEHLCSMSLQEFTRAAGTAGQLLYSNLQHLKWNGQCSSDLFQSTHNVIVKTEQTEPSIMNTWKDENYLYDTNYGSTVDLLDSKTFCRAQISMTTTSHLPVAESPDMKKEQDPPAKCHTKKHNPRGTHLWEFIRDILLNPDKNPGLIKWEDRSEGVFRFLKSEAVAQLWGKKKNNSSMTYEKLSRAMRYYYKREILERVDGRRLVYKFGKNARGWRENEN
In short: as §1

ELK3 = molecular target: T4, ELK3 (Homo sapiens, UniProt P41970 1-407)
T4 sequence: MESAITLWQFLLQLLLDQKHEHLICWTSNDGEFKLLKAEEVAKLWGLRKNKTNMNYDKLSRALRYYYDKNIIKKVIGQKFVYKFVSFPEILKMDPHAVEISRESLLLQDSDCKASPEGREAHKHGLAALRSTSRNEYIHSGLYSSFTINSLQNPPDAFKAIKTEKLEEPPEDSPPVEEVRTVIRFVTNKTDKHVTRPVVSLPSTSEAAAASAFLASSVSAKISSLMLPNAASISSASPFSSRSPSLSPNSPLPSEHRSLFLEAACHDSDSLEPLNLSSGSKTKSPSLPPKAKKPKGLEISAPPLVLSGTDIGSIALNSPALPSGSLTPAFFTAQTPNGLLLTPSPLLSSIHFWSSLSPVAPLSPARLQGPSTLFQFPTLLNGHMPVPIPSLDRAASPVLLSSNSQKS
In short: as §1

ETV5 = ETV5 (Homo sapiens, UniProt P41161 1-510)
Chain of ETV5 (P41161 whole entry): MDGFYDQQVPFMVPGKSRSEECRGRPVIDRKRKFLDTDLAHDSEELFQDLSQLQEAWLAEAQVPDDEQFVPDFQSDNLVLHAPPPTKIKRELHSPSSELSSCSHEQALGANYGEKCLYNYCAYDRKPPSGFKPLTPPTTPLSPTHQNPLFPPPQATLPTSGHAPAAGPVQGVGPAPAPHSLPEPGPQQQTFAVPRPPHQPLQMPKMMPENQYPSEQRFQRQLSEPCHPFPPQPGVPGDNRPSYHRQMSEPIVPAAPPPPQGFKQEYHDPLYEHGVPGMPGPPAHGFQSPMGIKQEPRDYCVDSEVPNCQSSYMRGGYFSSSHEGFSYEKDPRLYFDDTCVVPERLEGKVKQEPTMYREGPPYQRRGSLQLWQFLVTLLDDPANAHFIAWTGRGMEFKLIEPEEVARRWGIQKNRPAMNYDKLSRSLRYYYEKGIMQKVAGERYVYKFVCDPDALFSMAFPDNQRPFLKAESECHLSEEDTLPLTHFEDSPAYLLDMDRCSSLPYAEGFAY
In short: as §1

SPIC = molecular target: T5, SPIC (Homo sapiens, UniProt Q8N5J4 1-248)
T5 sequence: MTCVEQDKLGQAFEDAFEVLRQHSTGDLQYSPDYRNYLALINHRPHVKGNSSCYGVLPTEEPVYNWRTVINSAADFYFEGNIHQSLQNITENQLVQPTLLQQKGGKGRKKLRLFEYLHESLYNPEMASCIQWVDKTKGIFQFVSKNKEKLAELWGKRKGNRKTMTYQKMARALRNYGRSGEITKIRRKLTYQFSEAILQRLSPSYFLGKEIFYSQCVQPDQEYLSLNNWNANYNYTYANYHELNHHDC
In short: as §1

ELK4 = molecular target: T6, ELK4 (Homo sapiens, UniProt P28324-2 1-405)
T6 sequence: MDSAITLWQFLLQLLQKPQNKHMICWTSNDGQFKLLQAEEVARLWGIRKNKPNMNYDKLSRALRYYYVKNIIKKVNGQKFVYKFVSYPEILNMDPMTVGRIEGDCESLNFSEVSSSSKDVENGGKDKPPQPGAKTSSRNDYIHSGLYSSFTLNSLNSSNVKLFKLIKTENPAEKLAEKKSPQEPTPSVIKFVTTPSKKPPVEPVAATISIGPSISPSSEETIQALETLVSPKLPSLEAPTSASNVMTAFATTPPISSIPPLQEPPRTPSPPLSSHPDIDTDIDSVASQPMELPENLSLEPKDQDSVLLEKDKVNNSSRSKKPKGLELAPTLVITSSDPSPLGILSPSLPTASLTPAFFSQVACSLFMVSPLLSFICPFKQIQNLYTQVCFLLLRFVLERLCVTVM
In short: as §1

ERF = molecular target: T7, ERF (Homo sapiens, UniProt P50548 1-548)
T7 sequence: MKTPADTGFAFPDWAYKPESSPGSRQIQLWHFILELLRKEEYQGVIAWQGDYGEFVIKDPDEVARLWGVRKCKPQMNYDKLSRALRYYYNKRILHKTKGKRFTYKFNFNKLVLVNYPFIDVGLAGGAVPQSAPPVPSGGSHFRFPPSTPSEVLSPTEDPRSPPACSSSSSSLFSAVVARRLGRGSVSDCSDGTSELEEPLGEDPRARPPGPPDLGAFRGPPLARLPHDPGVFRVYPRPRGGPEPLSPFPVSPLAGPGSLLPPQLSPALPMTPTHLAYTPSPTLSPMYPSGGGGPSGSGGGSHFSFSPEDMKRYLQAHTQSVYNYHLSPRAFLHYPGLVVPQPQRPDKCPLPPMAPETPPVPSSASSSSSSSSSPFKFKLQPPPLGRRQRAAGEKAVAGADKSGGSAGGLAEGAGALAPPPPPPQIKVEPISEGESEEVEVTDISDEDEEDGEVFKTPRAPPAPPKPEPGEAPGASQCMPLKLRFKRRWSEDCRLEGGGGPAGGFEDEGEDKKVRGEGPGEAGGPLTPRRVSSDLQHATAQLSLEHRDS
In short: as §1

ETS2 = molecular target: T8, ETS2 (Homo sapiens, UniProt P15036 1-469)
T8 sequence: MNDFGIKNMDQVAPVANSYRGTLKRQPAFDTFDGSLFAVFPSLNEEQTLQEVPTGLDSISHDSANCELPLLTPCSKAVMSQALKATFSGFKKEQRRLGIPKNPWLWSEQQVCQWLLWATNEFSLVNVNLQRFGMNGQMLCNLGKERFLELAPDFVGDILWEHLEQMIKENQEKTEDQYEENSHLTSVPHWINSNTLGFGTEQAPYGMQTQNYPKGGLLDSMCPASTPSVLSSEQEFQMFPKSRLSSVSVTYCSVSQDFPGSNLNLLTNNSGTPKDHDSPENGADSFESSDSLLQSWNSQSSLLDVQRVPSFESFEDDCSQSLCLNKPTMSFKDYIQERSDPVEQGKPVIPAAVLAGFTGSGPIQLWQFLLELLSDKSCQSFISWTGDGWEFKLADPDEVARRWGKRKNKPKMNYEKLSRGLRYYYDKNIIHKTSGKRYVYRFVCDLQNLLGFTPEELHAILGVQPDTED
In short: as §1

SPDEF = molecular target: T9, SPDEF (Homo sapiens, UniProt O95238 1-335)
T9 sequence: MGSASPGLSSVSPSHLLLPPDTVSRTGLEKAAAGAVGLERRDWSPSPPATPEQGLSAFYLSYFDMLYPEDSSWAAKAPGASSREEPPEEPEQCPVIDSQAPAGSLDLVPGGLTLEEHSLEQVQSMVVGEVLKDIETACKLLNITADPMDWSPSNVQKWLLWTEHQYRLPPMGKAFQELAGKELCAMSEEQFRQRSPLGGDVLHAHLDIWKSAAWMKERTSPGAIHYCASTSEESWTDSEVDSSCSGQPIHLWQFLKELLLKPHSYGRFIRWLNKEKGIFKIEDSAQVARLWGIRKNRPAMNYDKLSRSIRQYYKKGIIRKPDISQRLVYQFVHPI
In short: as §1

ETV7 = molecular target: T10, ETV7 (Homo sapiens, UniProt Q9Y603 1-341)
T10 sequence: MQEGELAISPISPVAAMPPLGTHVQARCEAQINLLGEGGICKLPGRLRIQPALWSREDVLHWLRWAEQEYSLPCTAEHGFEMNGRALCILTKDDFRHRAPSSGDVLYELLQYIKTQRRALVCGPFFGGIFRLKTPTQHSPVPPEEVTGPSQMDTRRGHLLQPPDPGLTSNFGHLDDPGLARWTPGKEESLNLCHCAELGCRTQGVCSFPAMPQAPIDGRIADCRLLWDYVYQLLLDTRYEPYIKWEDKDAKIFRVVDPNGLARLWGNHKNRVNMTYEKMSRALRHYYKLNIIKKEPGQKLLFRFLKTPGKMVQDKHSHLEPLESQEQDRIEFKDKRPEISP
In short: as §1

ATAGGG
binding signal (ELK1): 1.01 fold enrichment (6-mer frequency, TF over GST control) | binding signal (GABPA): 1.03 fold enrichment (6-mer frequency, TF over GST control) | binding signal (EHF): 1.01 fold enrichment (6-mer frequency, TF over GST control) | binding signal (ELK3): 1.06 fold enrichment (6-mer frequency, TF over GST control) | binding signal (ETV5): 1.03 fold enrichment (6-mer frequency, TF over GST control) | binding signal (SPIC): 1.08 fold enrichment (6-mer frequency, TF over GST control) | binding signal (ELK4): 1.06 fold enrichment (6-mer frequency, TF over GST control) | binding signal (ERF): 1.14 fold enrichment (6-mer frequency, TF over GST control) | binding signal (ETS2): 1.01 fold enrichment (6-mer frequency, TF over GST control) | binding signal (SPDEF): 1.01 fold enrichment (6-mer frequency, TF over GST control) | binding signal (ETV7): 1.09 fold enrichment (6-mer frequency, TF over GST control)
